Sampled rows, rich in hits. Any-hit rate of the full collection: about 3%.
Tau FP inhib: inhibitors of human tau fibril formation; P10636; K18 P301L tau heparin fibrillization, Alexa594 FP, 6 h; Potency, µM (top dose mostly 57.7 µM), without a hit: at the top dose activity, negative = inhibition, most hits filed as inhibitors; hit rate 0.39% among 280,000; AID 1468; note: potency is the fitted concentration of half-maximal effect; nearly all actives have a fitted effect of over 55% in size
Target sequence (P10636 561-689 P618L limits assumed): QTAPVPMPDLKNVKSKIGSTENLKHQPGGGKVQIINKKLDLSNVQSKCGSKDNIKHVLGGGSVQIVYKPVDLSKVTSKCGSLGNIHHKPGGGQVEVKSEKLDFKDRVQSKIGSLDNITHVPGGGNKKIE
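Human tau K18 […] P301L fragment, 15 uM unlabeled plus 0.24 uM Alexa 594-labeled tau (final), with compound and 20 uM heparin in 100 mM sodium acetate pH 7; 6 hr at 37 C, then Alexa 594 FP read.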
JMJD2E inh: JMJD2E (human) inhibition | B2RXH2 | JMJD2E catalytic domain, FDH-coupled NADH fluorescence (FDH is formaldehyde dehydrogenase) | Potency, µM (top dose mostly 57.1 µM), for inactives: at the top dose activity change, negative = inhibition, hits mostly inhibitors | hit rate 1.6% among 230,000 | AID 2147; active = well fitted inhibition curve with a large enough effect, not every such curve was filed as active; inconclusive = small, poorly fitted or top-dose-only effect, or another doubt; inactive = no such curve, though single readings can be large or run the other way;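 note: potency is the fitted concentration of half-maximal effect; 0% = wells with enzyme and -100% = buffer wells without enzyme; nearly all actives have a fitted effect of over 50% in size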
Target sequence (B2RXH2 1-337 limits assumed): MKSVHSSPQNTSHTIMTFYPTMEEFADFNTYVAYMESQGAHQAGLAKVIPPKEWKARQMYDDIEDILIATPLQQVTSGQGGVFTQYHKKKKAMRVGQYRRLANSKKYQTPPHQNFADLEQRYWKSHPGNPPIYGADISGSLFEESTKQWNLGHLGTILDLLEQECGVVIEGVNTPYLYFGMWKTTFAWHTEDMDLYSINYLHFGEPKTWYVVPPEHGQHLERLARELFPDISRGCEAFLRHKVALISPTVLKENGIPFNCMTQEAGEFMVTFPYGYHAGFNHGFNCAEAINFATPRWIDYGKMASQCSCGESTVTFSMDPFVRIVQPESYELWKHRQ
Coupling enz: coupling enzyme interference in Giardia aldolase counter-screen; coupling enzyme system counterscreen, AmpLite Red fluorescence; activity change, negative = inhibition, % at 58.2 µM, hits read low; hit rate 0.67% among 290,000; in the data active = activity change below about -30%
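Counterscreen of the coupled detection system alone, without aldolase: glyceraldehyde-3-phosphate coupling enzymes plus AmpLite Red readout. Compounds at 57.5 uM final, 10 min RT preincubation, 20 min RT reaction, fluorescence 525/598 nm.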
Tau fibril ThT: inhibitors of human tau fibril formation, thioflavin T binding; recombinant tau K18 P301L, heparin-induced fibrillization, ThT fluorescence; Potency, µM (series often up to 57.4 µM), without a hit: top-dose activity, negative = inhibition, most hits filed as inhibitors; hit rate 2.1% among 270,000; note: potency is the fitted concentration of half-maximal effect; nearly all actives have a fitted effect of over 55% in size
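Heparin-induced fibrillization of the P301L-mutant K18 repeat-domain fragment of human tau was followed by ThT binding in quantitative high-throughput format.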
Tau fluor counter: counter-screen for tau fibril formation inhibitors. tau K18 P301L Alexa594 fluorescence, heparin fibrillization. Potency, µM (series often up to 57.7 µM), without a hit: top-dose activity change, negative = decrease. hit rate 0.93% among 280,000. AID 1463; note: potency is the fitted concentration of half-maximal effect; nearly all actives have a fitted effect of over 55% in size
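Human tau K18 P301L (15 uM unlabeled, 0.24 uM Alexa 594-labeled) in 100 mM sodium acetate pH 7 with 20 uM heparin, 6 hr at 37 C. ThT 30 uM added, 1 hr ambient; Alexa 594 FP and total fluorescence read at 555/632 nm.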
* marks the source's active call; other numbers are inactive results; ? = inconclusive; nt = not tested or not shown; ! = not confirmed by another sample; [ ] = dose if it differs, or a comment. Unless noted, calls come from the whole dose curve; as a rule, active = well fitted curve in the direction sought with a large enough effect; inconclusive = small, poorly fitted or top-dose-only effect, or another doubt; inactive = no such curve, though single readings can be large; an effect the other way counts as inactive or inconclusive. Unless noted, % is set by controls: 0 for no effect and ±100 for the full control effect.

SMILES	Tau FP inhib	JMJD2E inh	Coupling enz	Tau fibril ThT	Tau fluor counter
COCCCNC(=O)CCc1c(C)nc2cc(-c3ccc(Cl)cc3)nn2c1C	-1%	nt	nt	-8%	-9%
Cc1c(C(=O)N(Cc2ccc(N(C)C)cc2)Cc2ccco2)oc2cc(Br)ccc12	?	nt	nt	-17%	?
CNC(=O)c1c(NC(=O)c2nc3ccccc3s2)sc2c1CCC2	12%	-20%	-5	7.1µM*	?
COc1ccc(NC(=O)c2cc(C3CC3)nc3c2c(C)nn3-c2ccc(C)cc2)cc1OC	0%	nt	nt	-18%	?
Cc1ccc(S(=O)(=O)NN2C(=O)/C(=C/c3cccn3C)SC2=S)cc1	-4%	8%	7	10µM*	-10%
O=c1c(/C=C(\O)c2ccc(F)cc2)nc2ccccc2n1-c1ccccc1	-10%	28µM*	-1	?	-22%
Cc1cccc(N2CCN(C(=O)c3nn(C)c4c3CSc3ccccc3-4)CC2C)c1 (stereo unspecified)	-5%	nt	nt	8%	-3%
CN(C)c1ccc(C(CNS(=O)(=O)c2ccc3ccccc3c2)c2c[nH]c3ccccc23)cc1 (stereo unspecified)	7%	-21%	-1	-7%	8.9µM*[quencher]
CCOC(=O)c1c(C)oc2c1c1c(c3ccccc32)OCN(Cc2ccccn2)C1	?	1%	-37*	?	?
O=C(O)c1ccccc1C(=O)Nc1n[nH]c(=S)s1	?	4µM*	-70*	?	-14%
N#Cc1c(N2CCCC2)nc(N)c2c(N)nc(N3CCCC3)cc12	11%	?	-36*	?	13µM*[quencher]
CCc1c(-c2ccccc2)nc2ccccc2c1C(=O)NCCc1ccccc1	11%	nt	nt	-6%	-9%
COc1cccc(-c2nc(SCC(=O)Nc3ccc4c(c3)OCCO4)c(-c3ccc(C)cc3)[nH]2)c1	?	nt	nt	?	5µM*[quencher]
C/C(=N\NC(=O)c1ccc(N/N=C(\C)c2ccc(O)cc2)cc1)c1ccc(O)cc1	?	?	-1	3.2µM*	16µM*[quencher]
CCCn1c(/N=C/c2ccccc2O)nc2ccccc21	1%	-1%	-2	7%	0%
O=C(COc1ccc(F)cc1)Nc1ccc(Cl)c(-c2nc3ccccc3[nH]2)c1	28µM*	nt	nt	-2%	?
O=C1CC(c2cc(F)cc(F)c2)c2cc3c(cc2N1)OCO3 (stereo unspecified)	-2%	nt	nt	0%	-13%
CCc1ccc2[nH]c(=O)c(C(c3nnnn3CCOC)N3CCN(c4ccccc4F)CC3)cc2c1 (stereo unspecified)	?	?	-25	18µM*	-24%
CCC(C)C1=CC(=Nc2c(C)n(C)n(-c3ccccc3)c2=O)C=C(C(C)CC)C1=O (stereo unspecified)	2%	-2%	-27	?	-22%
COc1ccc(CNc2nc3c(c(=O)n(C)c(=O)n3C)n2Cc2ccccc2Cl)cc1	4%	nt	nt	3%	-7%
Cc1onc(-c2ccccc2Cl)c1C(=O)Nc1sc2c(c1C#N)CCC2	?	4%	0	28µM*	?
CC(C)(C)OC(=O)N1CCC(c2c(C(=O)NCCN3CCOCC3)cnn2-c2ccc(F)cc2)CC1	-9%	nt	nt	-4%	-6%
COc1ccc(/C=C2\SC(=S)N(NC(=O)c3ccncc3)C2=O)cc1OC	2%	-2%	11	?	-5%
Cc1ccc(NCC(=O)c2ccc([N+](=O)[O-])cc2)cc1	?	-25%	2	18µM*	?
N[C@H](C(=O)O)c1cc(O)cc(O)c1	?	16µM*!	2	?	?
SMILES	Tau FP inhib	JMJD2E inh	Coupling enz	Tau fibril ThT	Tau fluor counter
O=S(=O)(c1ccccc1)c1nnn2c1nc(Nc1ccccc1)c1cc(Cl)ccc12	?	nt	nt	11%	-11%
CC(C)NC(=O)CC1Nc2c3ccccc3nc(=S)n2C1=O (stereo unspecified)	-8%	-21%	-35*	0%	-3%
Cc1cc(C(=O)Nc2ccc(N3CCCC3)c(Cl)c2)ccc1[N+](=O)[O-]	5%	0%	-10	5µM*	?
Cc1sc2c3ccsc3ccc2[n+]1C	20µM*	25µM*	-2	25µM*	-22%
COc1ccc2c(c1)[N+](C)(C)C(C)(C)C=C2C	5%	20µM*	2	-6%	-6%
COc1cc2c3nnc(-c4ccccc4)c-3cn(Cc3ccccc3F)c2cc1OC	3%	3.5µM*	1	2%	-4%
COC(=O)c1c(-c2cccs2)csc1NC(=O)c1ccc(C)cc1	?	nt	nt	32µM*	-25%
O=C(NC1CC1)c1sc2cc([N+](=O)[O-])ccc2c1Cl	5%	3%	-2	?	-15%
COc1cccc(NC(=O)Nc2ccc(C(C)(C)C)cc2)c1	?	-7%	-3	-10%	28µM*[quencher]
COc1ccccc1N1CCN(C(=O)c2oc3ccccc3c2N)CC1	?	nt	nt	-17%	-28%
O=C(C=C1SCCS1)/C=C/c1ccco1	5%	-5%	0	?	-2%
CCN1C(=O)/C(=C/c2ccc(N3CCCC3)cc2)NC1=S	?	-2%	1	11µM*	?
Cc1cc(C)c2cccc(N)c2n1	9%	?	-11	-20%	-4%
O=C(Nc1nnc(S(=O)(=O)N2CCCCCC2)s1)c1ccc(Br)cc1	-4%	nt	-4	?	?
COc1cccc(NC(=O)C2CCCN(S(=O)(=O)c3ccc4[nH]c(=O)ccc4c3)C2)c1 (stereo unspecified)	3%	nt	nt	-6%	-5%
CCCCc1ccc(-n2nc3ccc(NC(=O)c4cc5ccccc5o4)cc3n2)cc1	1%	nt	nt	?	1%
CC(=O)N1CCc2c(sc3c2c(=O)n(Cc2ccccc2)c(=O)n3CC(=O)Nc2ccc(C)c(F)c2)C1	28µM*	nt	nt	?	?
CC(=O)Nc1ccc(S(=O)(=O)NCc2cccn2Cc2cccc(C)c2)cc1	?	nt	nt	-6%	-27%
CCOC(=O)CN1C(=O)S/C(=C/c2ccc(OC)c([N+](=O)[O-])c2)C1=O	6%	8%	2	-2%	0%
O=[N+]([O-])c1cccc(N/N=C/c2cccc(O)c2O)c1	5%	14µM*	-13	7.9µM*	16µM*[quencher]
CC1(OC(=O)c2cccs2)C(=O)C=C2C=C(c3ccc(C#N)cc3)OC=C2C1=O (stereo unspecified)	?	0%	-2	28µM*	-12%
Cc1ccc2ccc(C(Nc3ccccn3)c3ccccc3)c(O)c2n1 (stereo unspecified)	6%	?	-1	?	-19%
COc1cc(OC)c(NC(=O)N2CCc3c(sc4c3CCCC4)C2c2ccccc2)cc1Cl (stereo unspecified)	14%	nt	nt	2%	-10%
CC(=O)N1CCN(c2ccc(NCc3ccc(F)cc3)cc2)CC1	?	?	-12	25µM*	?
CN1CCN(C2=C(Cl)C(=O)N(c3cccc(Cl)c3)C2=O)CC1	?	-3%	-2	22µM*	?
